Rows were chosen to be rich in hits. Some 2.6% of all compounds tested hit in one or more screens of this group.
Cruzain Triton: blocks cruzain activity in presence of Triton detergent. P25779. purified cruzain, Z-FR-AMC fluorescence, 0.01% Triton. Potency, µM, inactives show max response, negative = inhibition, hits mostly inhibitors. hit rate 0.43% among 200,000;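 note: plate controls were neutral wells for no effect and buffer without enzyme for full effect; nearly all actives have a fitted effect of over 40% in size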
Target sequence (P25779 123-467 limits assumed): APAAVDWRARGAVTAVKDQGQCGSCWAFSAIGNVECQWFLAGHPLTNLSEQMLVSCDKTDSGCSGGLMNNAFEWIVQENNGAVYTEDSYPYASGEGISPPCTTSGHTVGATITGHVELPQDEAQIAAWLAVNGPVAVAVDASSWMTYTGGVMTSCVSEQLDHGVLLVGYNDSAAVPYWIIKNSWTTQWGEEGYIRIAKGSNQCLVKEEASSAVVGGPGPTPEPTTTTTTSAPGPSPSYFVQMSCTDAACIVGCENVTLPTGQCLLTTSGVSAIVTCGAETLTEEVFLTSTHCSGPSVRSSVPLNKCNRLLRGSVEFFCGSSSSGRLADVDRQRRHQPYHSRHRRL
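Purified cruzain (1.5 nM final) was preincubated with compounds for 15 min at room temperature in 100 mM sodium acetate pH 5.5, 5 mM DTT, 0.01% Triton X-100. Reaction started with 2 uM Z-FR-AMC; AMC fluorescence change over 60 s gave activity.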
Cruzain inh noDet: cruzain (T. cruzi) inhibition without detergent | P25779 | purified cruzain, Z-FR-AMC fluorescence, no detergent | Potency, µM, for the others: max response, negative = inhibition, usual class: inhibitors | hit rate 2.3% among 200,000 | AID 1476;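 note: plate controls were enzyme without inhibitor for no effect and buffer without enzyme for full effect; nearly all actives have a fitted effect of over 40% in size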
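Detergent-free condition (0.00005% Triton X-100) in acetate buffer pH 5.5 with DTT. 1.5 nM enzyme and compound were pre-mixed 15 min, then 2 uM Z-FR-AMC substrate added; reaction progress from fluorescence change between first and third reads (60 s).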
* hit, by the source's call; ? = inconclusive. Calls come from the whole dose curve; as a rule, active = well fitted curve in the direction sought with a large enough effect; inconclusive = small, poorly fitted or top-dose-only effect, or another doubt; inactive = no such curve, though single readings can be large; an effect the other way counts as inactive or inconclusive. Potency is the fitted concentration of half-maximal effect.

SMILES | Cruzain Triton | Cruzain inh noDet
Clc1ccc(/C=C/c2nc3ccccc3[nH]2)cc1 | -20% | 16µM*
Cc1nn(-c2ccccc2)c(N2CCCC2)c1/C=N/NC(=S)Nc1ccccc1C(F)(F)F | -7% | ?
CCOc1ccc(/C=C/c2nc(C#N)c(N3CCCCCC3)o2)cc1 | -3% | -21%
N#C/C(=C\C=C\c1ccccc1[N+](=O)[O-])c1nc(-c2ccc3c(c2)OCO3)cs1 | 2% | 20µM*
Cc1ccc(CN2CCSc3ccc(C(=O)Nc4ccc(C)cc4)cc32)cc1 | 0% | 10µM*
Cc1noc(-c2ccc(NC(C)c3ccccc3)c([N+](=O)[O-])c2)n1 (stereo unspecified) | -15% | -16%
COc1ccc(Br)cc1CNC(=O)c1ccc2c(c1)N(Cc1ccc(C)cc1)CCS2 | -5% | 10µM*
Cc1ccc(-c2nnn(CC(=O)N(Cc3cccs3)C(C(=O)NC3CCCC3)c3ccco3)n2)o1 (stereo unspecified) | 7% | 4%
CCCCNc1c2c(nc3c(-c4ccccc4)c(C)nn13)CCC2 | -12% | 7.9µM*
Cc1nc(-n2nc(C)c(Cc3ccc(Cl)cc3)c2C)sc1C(=O)N1CCCCC1C (stereo unspecified) | 5% | 5%
FC(F)(F)c1ccccc1-c1nc(NC2CC2)c2ccccc2n1 | 3% | 15%
CC(=O)c1cccc(NC(=O)c2ccc3c(c2)c(C)c(C)n3Cc2ccc(Cl)cc2)c1 | 3% | 6.3µM*
COc1ccc(-c2nc3sc(CCNS(=O)(=O)c4ccccc4)c(C)n3n2)cc1 | -4% | -3%
CCc1ccccc1NC(=O)CN(c1ccccc1OC)S(=O)(=O)c1ccc(C)cc1 | -7% | 4%
COc1ccc(C2(CNC(=O)C(=O)Nc3ccc(F)cc3)CCCC2)cc1OC | -1% | ?
Oc1c(C(c2ccccc2F)N2CCC3(CC2)OCCO3)sc2nc(-c3ccco3)nn12 (stereo unspecified) | -2% | 13%
Cc1ccc(C(=O)NCC(=O)OCC(=O)Nc2ncc(C(F)(F)F)cc2Cl)cc1 | 7.1µM* | 6.3µM*
Cc1cc(C(=O)CSc2n[nH]c(-c3ccccc3F)n2)c(C)n1Cc1cccs1 | -8% | 16µM*
CC(C)C[C@@H](CC(=O)N[C@H](CC(=O)N[C@@H]1CCNC[C@H]1C(=O)N[C@H](CC(=O)N[C@@H](CCC(=O)O)CC(=O)O)CC(C)C)C(C)C)NC(=O)[C@@H]1CCCC[C@H]1N | 4% | 18%
O=C(NC1CCCC1)C(c1ccsc1)N(CCc1ccccc1)C(=O)Cc1cccs1 (stereo unspecified) | 1% | ?
COc1cc(C(CC(=O)Nc2ccc(F)cc2F)N2Cc3ccccc3C2=O)cc(OC)c1OC (stereo unspecified) | -10% | -10%
CCN(CC)c1ccc(-c2nn3c(-c4n[nH]c5c4CCC5)nnc3s2)cc1 | -2% | 0%
CCOC(=O)c1ccc(N2C(=O)c3[nH]nc(-c4ccc(OC)cc4)c3C2c2ccc(C)cc2)cc1 (stereo unspecified) | -2% | 25µM*
CCC(C(=O)Nc1ccccc1OC)n1c(C(=O)OC)cc2sc(Cl)cc21 (stereo unspecified) | -4% | 0%
Cc1noc(-c2ccccc2OCC(=O)Nc2cccc([N+](=O)[O-])c2)n1 | -6% | ?
SMILES | Cruzain Triton | Cruzain inh noDet
Cc1cccc(N2CCN(S(=O)(=O)c3cc(C(=O)Nc4ccc(Oc5ccccc5)cc4)ccc3F)CC2C)c1 (stereo unspecified) | 0% | -26%
O=C(c1ccc2c(c1)N(Cc1cccc(Cl)c1)C(=O)c1ccccc1S2(=O)=O)N1CCc2ccccc21 | -3% | 20µM*
Cc1cccc(NC(=S)N(Cc2cccs2)Cc2cc3cc(C)ccc3[nH]c2=O)c1 | -6% | ?
O=C(CSc1nnc(-c2cccs2)o1)c1cccs1 | 3% | -1%
COc1cc(SC#N)ccc1N=Cc1c(C)[nH]n(-c2ccc(Cl)cc2)c1=O | 0% | 20µM*
Nc1c(C(=O)Nc2nc3ccccc3s2)sc2nc(-c3cccs3)ccc12 | -9% | 7.9µM*
CC[C@H](C)[C@H](NC(=O)[C@H](Cc1ccc(O)cc1)NC(=O)[C@@H](N)C(C)C)C(=O)N[C@@H](Cc1cnc[nH]1)C(=O)N1CCC[C@H]1C(=O)N[C@@H](Cc1ccccc1)C(=O)O | 14µM* | 16µM*
COc1ccc(NC(=O)C2=C(C)Nc3nc(SCc4ccccc4C)nn3C2c2ccc(Br)cc2)cc1 (stereo unspecified) | -1% | -10%
Cc1ccc(OCC(=O)Nc2ccc(O)c(C(=O)O)c2)cc1C | 1% | -8%
O=C(O)[C@@H]1[C@@H]2C[C@@H]3[C@@H](OC(=O)[C@@H]31)[C@H]2Br | -5% | 2%
CC(C)(C)C(=O)NCCc1nc2ccccc2n1CCCCOc1ccc(Cl)cc1 | -12% | ?
COc1ccc(-c2nc(-c3ccccc3)nc(Cl)c2C#N)cc1 | 6% | 0%
COc1ccc(-n2ncc3c(NC4CCCC4)ncnc32)cc1 | -1% | -18%
COc1ccc(/C=C/c2nc(-c3ccccc3O)n[nH]2)cc1 | -13% | 13µM*
Cc1ccn2c(Nc3c(C)cccc3C)c(-c3ccsc3)nc2c1 | -13% | ?
O=C(NCCCc1nc2ccccc2n1Cc1cccc(Cl)c1)C1CCCCC1 | -10% | 2%
COc1ccc2nc(SCC(=O)NC3CCCc4ccccc43)[nH]c2c1 (stereo unspecified) | 14µM* | -27%
Cc1cc(=O)n2nc(N3CCC(C(=O)Nc4ccc(C(C)C)cc4)CC3)sc2n1 | -4% | 10%
COc1ccc(NC(=O)Cn2c(=O)n(Cc3nc(-c4ccccc4)no3)c(=O)c3cc4c(cc32)OCO4)c(OC)c1 | -2% | 16%
CC(=O)N1CCN(C(=S)c2ccc(N(C)C)cc2)CC1 | 1% | 12%
Cc1nnc(SCC(=O)N2c3ccccc3CC2C)s1 (stereo unspecified) | 3% | 5%
CCn1nc([N+](=O)[O-])c(C(C#N)c2nc3cc(C(F)(F)F)ccc3s2)c(Cl)c1=O (stereo unspecified) | 22µM* | ?
Cc1ccc(C)c(CN2C(=O)c3ccccc3S(=O)(=O)c3ccc(C(=O)NCCC4=CCCCC4)cc32)c1 | 0% | 32µM*
COc1cccc(Nc2ncc3nc(-c4cn(C)c5ccccc45)c(=O)n(C[C@H]4CCCO4)c3n2)c1 | -1% | -4%
Cc1c(C)c2c(cc(C)c3c(-c4ccc(Br)cc4)coc32)oc1=O | -2% | -11%
SMILES | Cruzain Triton | Cruzain inh noDet
Cc1oc2ccc(O)c(CN3CCCCCC3)c2c1C(=O)Nc1cccc(Cl)c1C | -16% | ?
O=C(COC(=O)c1ccccc1OCC(=O)Nc1ccc(Br)cc1)Nc1ccccc1 | 1% | 13µM*
O=C(O)CNC(=O)c1ccc([N+](=O)[O-])cc1 | -5% | ?
CC1CCc2c(sc(NC(=O)COc3ccccc3C(C)(C)C)c2C#N)C1 (stereo unspecified) | -1% | -8%
CCOc1ccc(NC(=O)CCS(=O)(=O)c2ccc3nc(C)sc3c2)cc1 | 0% | 0%
CCc1cccc(C)c1NC(=O)CCS(=O)(=O)c1cc(Br)cc2c1N(C(=O)C1CC1)CC2 | -1% | -3%
COC(=O)c1n[nH]c2ccccc12 | -3% | 14%
COc1ccc(/C=C/c2nnc(NC(=O)COc3ccc(C)cc3)s2)cc1 | -3% | ?
COc1ccc(NC(=O)c2ccc(CN(c3cc(Cl)ccc3C)S(=O)(=O)c3ccccc3)cc2)cc1OC | 1% | ?
O=C(NCc1nc2ccccc2[nH]1)c1cc2ccccc2oc1=O | 14µM* | 7.9µM*
Cc1ccc(NC(c2cccc(Cl)c2)c2nnc(-c3ccccc3)o2)cc1F (stereo unspecified) | -2% | ?

Screening results from PubChem.
